Screening data from PubChem.
An excerpt weighted towards active compounds, which were near 3.2% of everything screened.
sPLA2-III inh: Inhibits HGIII-sPLA2 liposome hydrolysis, primary screen; Q9NZ20; QFRET BODIPY PC-A2 liposome hydrolysis, fluorescence; inhibition, % at 12.2 µM; 0.56% of 370,000 active; AID 743126;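 active = inhibition above mean plus 3 SD of compounds lying within the high and low control bounds, cut at about 19% in these data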;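 note: 0% = median of test compound wells and 100% = no enzyme DMSO wells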
Target sequence (Q9NZ20 whole entry, looked up): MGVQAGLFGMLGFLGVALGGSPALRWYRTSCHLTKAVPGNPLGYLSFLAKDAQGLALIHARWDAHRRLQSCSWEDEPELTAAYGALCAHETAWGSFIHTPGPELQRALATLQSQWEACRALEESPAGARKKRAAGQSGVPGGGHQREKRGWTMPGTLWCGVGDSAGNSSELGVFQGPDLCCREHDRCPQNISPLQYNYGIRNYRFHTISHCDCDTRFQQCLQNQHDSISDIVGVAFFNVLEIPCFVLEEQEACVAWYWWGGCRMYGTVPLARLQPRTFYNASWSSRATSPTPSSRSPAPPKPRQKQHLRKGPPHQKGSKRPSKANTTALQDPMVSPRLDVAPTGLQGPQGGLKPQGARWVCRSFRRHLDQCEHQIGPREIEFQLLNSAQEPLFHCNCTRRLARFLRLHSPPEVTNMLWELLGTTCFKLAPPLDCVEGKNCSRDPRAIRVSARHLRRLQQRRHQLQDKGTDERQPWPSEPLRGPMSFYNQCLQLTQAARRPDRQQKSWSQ
bovine MsrA act: bovine methionine sulfoxide reductase A activation; 0.3% of 360,000 active; purified bovine MsrA, absorbance read-out; activation, % at 10.6 µM; AID 602163; in the data active = activation above about 7.5%;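 note: 0% = vehicle and 100% = reference activator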
PG9 binder: PG9 antibody binding by small molecule. 0.43% of 360,000 active. TR-FRET gp120-PG9 antibody binding. inhibition, % at 6.7 µM; in the data active = inhibition above about 8.5%
MsrA inh: bovine MsrA inhibition; purified bovine MsrA, absorbance read-out; inhibition, % at 15.5 µM; 0.75% of 360,000 active; AID 651718;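 note: 0% = vehicle wells with enzyme and 100% = reference inhibitor wells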
rCAG RNA binder: r(CAG) repeat RNA binding; TO-PRO-1 dye displacement fluorescence; inhibition, % at 3 µM; 1.3% of 370,000 active;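 active = inhibition above the plate cutoff, the mean of all test compounds on that plate plus 3 SD, cut at about 35% in these data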;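 note: 0% = DMSO alone and 100% = 100 µM mitoxantrone as full dye displacement; higher means more dye released from RNA so lower well fluorescence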
MsrA conf: confirmation of bovine MsrA inhibitors; shares compounds with MsrA inh; purified bovine MsrA, absorbance read-out; inhibition, % at 15.5 µM; 41% of 2,300 active;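 note: coupled to thioredoxin reductase with NADPH and selenocystamine and DMSO as substrate; 0% = vehicle only and 100% = full effect of reference inhibitor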
The depositor's hits bear a star; . = no result shown. Cut-off read from the data, not from the text of the source, unless noted: active = inhibition above about 4.5%; inactive = the rest.

SMILES | sPLA2-III inh | bovine MsrA act | PG9 binder | MsrA inh | rCAG RNA binder | MsrA conf
CCN(CC)CCOC(=O)c1ccc(NC(=O)/C=C/c2cccs2)cc1 | 3 | -2 | -3 | 5.5* | -7 | 3
O=C(O)c1ccc(N/N=C/c2cccc3nccnc23)cc1 | 1 | -8 | -19 | 5.3* | 1 | 4
CCCCOc1ccc(C(=O)Oc2cc(C)[nH]c(=O)c2[N+](=O)[O-])cc1 | 5 | 1 | 0 | 1 | 3 | .
COc1cccc(C(C)(O)c2nc(/C=C/c3ccccc3)cs2)c1 (centres undefined) | -18 | -1 | -1 | 2 | 3 | .
COc1cc(/C=N/NC(=O)c2cc3ccccc3[nH]2)ccc1O | -7 | -1 | -5 | 8.4* | 8 | 5.9*
COc1cc2nc(NC(=O)c3ccccc3)[nH]c(=O)c2cc1OC | 6 | -2 | 2 | 3 | 2 | .
COc1nc(NCCN2CCOCC2)nc(Nc2ccc([N+](=O)[O-])cc2)n1 | -3 | -13 | 3 | 4.8* | 9 | 3
Cc1ccc(C(=O)N/N=C\c2cccn2C)cn1 | 5 | -11 | 0 | 7.8* | -4 | 4.7*
CCN1CCN(c2nc3ccccc3nc2NS(=O)(=O)c2ccc(NC(C)=O)cc2)CC1 | -8 | -12 | -3 | 4.7* | 4 | 2
COc1cc(/C=C/c2cc(C(F)(F)F)[nH]c(=O)n2)cc(OC)c1OC | -6 | -13 | -1 | 5.6* | 5 | 3
COC(=O)[C@]12C[C@H](CC(=O)NCc3ccccc3)C(=O)N(Cc3cccc4ccccc34)C1=C[C@H](COCc1ccccc1)O[C@@H]2C | -28 | . | . | . | 10 | .
COc1cc([N+](=O)[O-])ccc1NC(=O)CCCOc1ccccc1 | -6 | -3 | 0 | 1 | 0 | .
CC(C)CN1C(=O)c2ccccc2C1(O)Cc1ccccc1 (centres undefined) | 6 | -5 | -1 | 0 | -1 | .
CC1=C[C@]2(C[N+](Cc3ccccc3)=C(N)N2)n2c(=O)n(-c3ccccc3)c(=O)n2C1 | 0 | . | . | . | 7 | .
COC(=O)[C@]12C[C@H](CC(=O)N3CCC(c4ccccc4)CC3)C(=O)N(Cc3cccc4ccccc34)C1=C[C@H](COCc1ccccc1)O[C@@H]2C | -3 | . | . | . | 11 | .
COc1ccc(C2CC(=O)C3=C(C2)Nc2ccccc2N(C(=O)CCC(=O)O)C3c2ccc(F)cc2)cc1 (centres undefined) | 6 | -2 | 0 | 5.0* | 18 | 4
COC(=O)c1cccc(Cn2ccc3ccc(-c4ccc5ccn(C(=O)c6ccccc6OC)c5c4)cc32)c1 | 2 | . | . | . | 13 | .
Cc1ccc(/C=N/NC(=O)CSc2nc3ccccc3n2Cc2ccc(Cl)cc2)o1 | -5 | -3 | -2 | 1 | 5 | .
COC(=O)[C@H]1C[C@@]2(N3CCCCC3)c3ccccc3N(S(=O)(=O)c3ccccc3)[C@H]2N1 | -1 | . | . | . | 6 | .
O=C1C(N2CCOCC2)=C(n2nnc3ccccc32)C(=O)c2ccccc21 | 6 | -6 | -10 | 71* | 3 | 69*
COc1ccc(CNC(=O)c2ccc(=O)oc2)cc1OC | 2 | -7 | 0 | 9.9* | -3 | 8.7*
Cc1oc2c(c1C(=O)N1CCC(C)CC1)C(=O)c1ccccc1C2=O | -7 | . | 0 | 13* | 3 | 6.0*
O=C(Nc1scc(-c2ccc(Br)cc2)c1C(=O)O)c1ccccc1F | -8 | 3 | 1 | 0 | 25 | .
COc1ccc(-c2cc(-c3ccccc3)c(C#N)c(SCC(=O)O)n2)cc1 | -6 | -6 | 1 | -1 | 11 | .
O=C(O)c1cccc2[nH]c(C(F)(F)F)nc12 | -1 | 0 | -1 | 0 | 3 | .
SMILES | sPLA2-III inh | bovine MsrA act | PG9 binder | MsrA inh | rCAG RNA binder | MsrA conf
CN(C)S(=O)(=O)c1ccc2nc(NC(=O)c3cccs3)sc2c1 | -4 | -3 | 2 | 6.2* | 14 | 5.4*
O=C(O)CC1S/C(=N/N=C/C=C/c2ccccc2)NC1=O (centres undefined) | -3 | -11 | -3 | 9.2* | 4 | 7.8*
COc1ccc(/C=C(/NC(=O)c2ccccc2)C(=O)N/N=C/c2cccs2)cc1OC | -4 | -7 | 0 | 4.8* | 7 | 6.0*
CCCC[C@H]1C2CC(OC(=O)Nc3cc(C)cc(C)c3)C(C2)[C@H]2CCCCN21 (some centres undefined) | 0 | . | . | . | 4 | .
O=C(Nc1nnc(/C=C/c2ccccc2)s1)c1ccco1 | -4 | -6 | -1 | 5.8* | 9 | 4
O=C(C(=O)N1CCN(c2ccccc2F)CC1)c1cn(CC(=O)N2CCCC2)c2ccccc12 | -11 | -8 | -2 | 1 | 4 | .
CCOC(=O)c1c(CSC(=N)N)n(C)c2cc(Br)c(OC(C)=O)cc12 | 17 | -2 | -2 | 0 | 14 | .
Cc1noc(C)c1C(=O)N1CCC(n2nnc3ncccc32)CC1 | 1 | . | . | . | 0 | .
CC(C)Oc1ccc(S(=O)(=O)N2CCOCC2)cc1NC(=O)C1=NN(c2ccccc2)C(=O)CC1 | 3 | 0 | -1 | 3 | 2 | .
Cn1c(=O)n(C)c2cc(/C=C3/SC(=O)N(CC(=O)N4CCOCC4)C3=O)ccc21 | 9 | -4 | -2 | 4.8* | -4 | 5
Cc1ccc2nc(/C(C#N)=N/O)[nH]c2c1 | -22 | -6 | -1 | 5.1* | 5 | 3
O=C(O)c1ccc(/C=N/Nc2ccc(C(F)(F)F)cn2)cc1 | 1 | -9 | -3 | 7.0* | 4 | 6.3*
Oc1cccc(/C=N/Nc2ncnc3c2ncn3Cc2ccccc2)c1 | 6 | -10 | 1 | 4.8* | 4 | 5.2*
Cc1noc(NS(=O)(=O)c2ccc(NC(=O)CC(C)C)cc2)c1C | 5 | -1 | 1 | 1 | 1 | .
CCC(C#Cc1ccccc1)N(C)C(N)=NC(=O)/C=C/c1ccccc1 (centres undefined) | 2 | . | . | . | . | .
Brc1ccc(-c2csc(N3CCNCC3)n2)cc1 | 18 | . | . | . | . | .
S=c1[nH]nc2ccccn12 | 7 | 0 | -3 | 0 | 1 | .
O=S(=O)(Nc1cc(S(=O)(=O)N2CCCC2)ccc1O)c1ccc(Cl)s1 | -26 | -1 | -1 | 0 | 30 | .
CCOC(=O)C(/C=C(\C#N)C(=O)OCC)=C(/N)N1CCN(c2ccc(OC)cc2)CC1 | -6 | -9 | 1 | 5.9* | 1 | 8.2*
C=CCOc1cccc(/C=C\c2nc(O)c([N+](=O)[O-])c(=O)[nH]2)c1 | 2 | -2 | 1 | 4.8* | 7 | 4
O=C1NC(=S)N/C1=C\c1ccccc1OCc1ccc(C(=O)O)cc1 | -10 | -2 | -2 | 6.4* | 11 | 3
CCCC[C@@H]1C(=O)N2N=Cc3cc4ccccc4cc3[C@H]2N2N=Cc3cc4ccccc4cc3[C@@H]12 | 8 | . | . | . | 12 | .
COc1cc2oc(-c3ccc(O)cc3)cc(=O)c2c(OC)c1O | -2 | -5 | 0 | 7.1* | 4 | 3
O=C(Nc1nc2ccc(S(=O)(=O)N3CCOCC3)cc2s1)c1cccs1 | 4 | -2 | -1 | 5.6* | 9 | 4
CCCCCCCCN1C(=O)N2Cc3ccccc3C2CS1(=O)=O (centres undefined) | 0 | . | . | . | 4 | .
Cc1ccc(/C=N/NC(=O)c2cccc([N+](=O)[O-])c2)o1 | 1 | -3 | -3 | 5.2* | 0 | 4.9*
Cc1ccc(/C=N/N=C2/NC(=O)CS2)o1 | 3 | -7 | -2 | 5.5* | 1 | 3
Nc1ccc(-c2nc3c(Cl)c(N)ccc3[nH]2)cc1 | 8 | -10 | -3 | 5.3* | 5 | 4
